The values that follow come from PMC4336329 (PLoS ONE, 2015).

In all, about 310,000 compounds went through this assay and about 14,000 (4.5%) showed an effect of 50% or more. Effects have a minus sign here. Shown is part of a subset that was picked to be rich in strong results.
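Note: peak tail current of the secondary pulse compared with the same well before compound.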

Sequence of human ether-à-go-go-related gene (hERG) potassium channel (Q12809 whole entry, looked up): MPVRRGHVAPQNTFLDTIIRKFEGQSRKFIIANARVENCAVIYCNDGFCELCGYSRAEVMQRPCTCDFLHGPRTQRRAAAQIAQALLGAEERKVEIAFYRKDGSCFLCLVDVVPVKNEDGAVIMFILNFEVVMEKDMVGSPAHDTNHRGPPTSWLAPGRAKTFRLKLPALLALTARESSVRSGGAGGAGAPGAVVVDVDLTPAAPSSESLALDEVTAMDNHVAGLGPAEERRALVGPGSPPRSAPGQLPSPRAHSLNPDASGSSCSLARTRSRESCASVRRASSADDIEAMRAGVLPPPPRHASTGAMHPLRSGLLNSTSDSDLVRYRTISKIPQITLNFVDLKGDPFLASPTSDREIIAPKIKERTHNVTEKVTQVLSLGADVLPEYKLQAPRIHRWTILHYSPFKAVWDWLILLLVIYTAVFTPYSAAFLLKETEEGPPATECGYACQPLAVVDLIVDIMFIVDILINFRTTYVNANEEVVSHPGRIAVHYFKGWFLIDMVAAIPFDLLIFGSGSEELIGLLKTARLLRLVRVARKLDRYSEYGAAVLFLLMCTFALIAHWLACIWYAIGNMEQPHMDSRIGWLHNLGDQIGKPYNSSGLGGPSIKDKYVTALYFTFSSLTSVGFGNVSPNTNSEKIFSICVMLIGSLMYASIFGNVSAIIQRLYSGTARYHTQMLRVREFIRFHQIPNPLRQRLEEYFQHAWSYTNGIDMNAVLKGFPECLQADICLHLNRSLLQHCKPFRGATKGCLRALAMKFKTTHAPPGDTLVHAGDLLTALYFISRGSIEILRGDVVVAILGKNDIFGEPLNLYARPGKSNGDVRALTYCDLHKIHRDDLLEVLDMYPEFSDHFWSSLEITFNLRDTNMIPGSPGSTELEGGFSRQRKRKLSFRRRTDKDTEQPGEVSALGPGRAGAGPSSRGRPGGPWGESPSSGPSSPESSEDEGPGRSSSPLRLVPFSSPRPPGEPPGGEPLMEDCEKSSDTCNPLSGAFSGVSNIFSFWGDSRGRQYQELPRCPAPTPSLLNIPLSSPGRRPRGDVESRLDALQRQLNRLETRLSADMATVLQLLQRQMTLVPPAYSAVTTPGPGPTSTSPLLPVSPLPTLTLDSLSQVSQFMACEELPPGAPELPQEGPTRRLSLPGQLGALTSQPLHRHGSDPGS

The test has as its target human ether-à-go-go-related gene (hERG) potassium channel (human, UniProt Q12809). The test can be described thus: primary screen, population patch clamp on CHO cells stably expressing hERG; higher = less effect of the substance.
Regarding `Cc1nc2ccc(Cl)cc2c(=O)n1-c1ccccc1Cl`, the “hERG current change (%, negative = inhibition) at 10uM” value amounted to 5.06%. In the case of `CC1CC(C)CN(CCCNC(=O)c2csc3c2CCCC3)C1` (stereo not drawn), the “hERG current change (%, negative = inhibition) at 10uM” value was -65%. Next, `CCOC(=O)N1CCN(Cc2nnc(-c3ccccc3Cl)o2)CC1.Cl`: 11.4%; `O=C(Nc1cc(S(=O)(=O)N2CCOCC2)ccc1N1CCCCC1)c1cc(-c2ccccn2)nc2ccccc12`: 0.703%; `Cc1nnsc1SCC(=O)O`: -0.15%. For `COc1ccc(N2CCN(CC(=O)c3ccccc3)CC2)cc1`, the “hERG current change (%, negative = inhibition) at 10uM” value is given as 11%. Regarding `O=C1CCc2cc(S(=O)(=O)N3CCC(C(=O)NC4CCCC4)CC3)ccc2N1`, the “hERG current change (%, negative = inhibition) at 10uM” value is listed as -4.68%. In the case of `Cc1cccc(N(CC(=O)NCCSCc2ccccc2)S(C)(=O)=O)c1C`, the “hERG current change (%, negative = inhibition) at 10uM” value is given as -17.4%.

On to `CCOC(=O)C1CCCN(c2nc3ccccc3nc2C(C#N)C(=O)OCCOC)C1` (stereo not drawn), for which the “hERG current change (%, negative = inhibition) at 10uM” value was -66%.

Turning to `CCC1(CC)NC(=O)N(CC(=O)OC(C)C(=O)Nc2ccc(NC(C)=O)cc2)C1=O` (stereo not drawn), the “hERG current change (%, negative = inhibition) at 10uM” value stood at 3.1%. To `Cc1cccc(S(=O)(=O)NCCC(=O)OC(C)C(=O)NC(=O)NC2CCCCC2)c1` (stereo not drawn) belongs -20.8%.

Consider `O=C(COc1ccc2ccccc2c1)N1CCCC1`, for which the “hERG current change (%, negative = inhibition) at 10uM” value is reported as -13.3%.

On to `O=C(Cn1cnc2c(cnn2-c2ccccc2)c1=O)Nc1cc(S(=O)(=O)N2CCOCC2)ccc1Cl`, for which the “hERG current change (%, negative = inhibition) at 10uM” value was -32.2%. For the compound `Nc1nc(CSC(=S)N2CCN(c3ccccc3)CC2)nc(Nc2ccc(F)cc2)n1`, the “hERG current change (%, negative = inhibition) at 10uM” value is recorded as 2.14%. Next, `CC(NC(=O)c1c(F)cccc1Cl)c1ccc(-n2ccnc2)cc1` (stereo not drawn): -27%. As for `Cc1ccc(NC(=O)COC(=O)C2CC2(Cl)Cl)cc1C` (stereo not drawn), the “hERG current change (%, negative = inhibition) at 10uM” value is reported as -4.06%. Consider `CC(C)OC(=O)CSc1nnc(COc2ccc([N+](=O)[O-])cc2)n1C`, for which the “hERG current change (%, negative = inhibition) at 10uM” value is reported as -69.9%. To `Cc1ccc(Sc2ccc([N+](=O)[O-])cc2[N+](=O)[O-])nc1` belongs -19.1%; to `CCCC(c1nnnn1Cc1ccco1)N1CCN(c2ccccc2)CC1.Cl` (stereo not drawn), -19.6%.

Consider `O=C(CN1CCCC1)NN=C(c1ccccc1)c1ccccc1`, for which the “hERG current change (%, negative = inhibition) at 10uM” value is -68.3%.

As to `O=C(Nc1cccc(-c2csc(Nc3ccccc3)n2)c1)c1ccccc1`, the “hERG current change (%, negative = inhibition) at 10uM” value came out at 2.4%. On to `CCOc1ccc2oc(=O)cc(CN3CCN(C(=O)c4ccco4)CC3)c2c1`, for which the “hERG current change (%, negative = inhibition) at 10uM” value is given as -69.4%. To `NC(=O)C1(N2CCCCC2)CCN(C(=O)c2ccc(C#CC3(O)CCCCC3)cc2)CC1` belongs -6.21%. To `O=C(OCC1OC(n2ncc(=O)[nH]c2=O)C(OC(=O)c2ccccc2)C1OC(=O)c1ccccc1)c1ccccc1` (stereo not drawn) belongs 14.6%; to `O=C(CCCOc1ccc(Cl)cc1Cl)N/N=C/c1cccc([N+](=O)[O-])c1`, 9.56%. To `CC(Oc1ccccc1F)C(=O)NC1CCS(=O)(=O)C1` (stereo not drawn) belongs 11%; to `CCN(CC(=O)NCc1ccc(Cl)cc1)C(=O)CSc1ccc(Br)cc1`, -79.2%; to `CNC(=O)c1c2c(nc3ccc(Br)cc13)CCCC2`, 1.9%. With `COc1ccc2nc(N3CCCC(C(=O)NCCCN4C(C)CCCC4C)C3)sc2c1` (stereo not drawn), the “hERG current change (%, negative = inhibition) at 10uM” value was determined as -34.1%. In the case of `C=C1C(C(=O)N2CCN(C)CC2)C1C(=O)N1CCN(C)CC1` (stereo not drawn), the “hERG current change (%, negative = inhibition) at 10uM” value is -2.23%. To `CC(C)(C)OC(=O)NCCCC[C@H](NC(=O)c1[nH]cnc1C(=O)Nc1ccccc1)C(=O)OC(C)(C)C` belongs 15.6%; to `FC(F)(F)c1ccccc1CNCc1ccc2c(c1)OCO2`, 0.962%. Turning to `Cc1ccc(S(=O)(=O)N2[C@@H](c3cccc(Cl)c3)C(C(=O)O)=CC[C@H]2c2cccc(Cl)c2)cc1`, the “hERG current change (%, negative = inhibition) at 10uM” value is 3.05%. Next, `CSCc1ccc(C(=O)NC2CC(C)(C)Cc3c2cnn3-c2ccc(F)cc2)o1` (stereo not drawn): -56.5%; `COc1cc(C(=O)Nc2c(C(=O)N3CCOCC3)oc3ccccc23)cc(OC)c1OC`: -10%. Regarding `O=C(COC(=O)CNC(=O)c1ccc(Cl)cc1Cl)NC1CCCCCCC1`, the “hERG current change (%, negative = inhibition) at 10uM” value is given as 15.8%. To `CCOc1ccc(-n2ccnc(SCC(=O)Nc3ccc(OC)cc3OC)c2=O)cc1` belongs 9.58%; to `O=C(OCCN1CCN(C2=NS(=O)(=O)c3ccccc32)CC1)c1cccc(Br)c1`, -68.6%; to `O=S(=O)(Oc1ccccc1C(=S)N1CCOCC1)c1ccc(Cl)cc1`, 3.56%. To `Cl.O=C(CN1CCOCC1)Nc1ccc(OC(F)(F)F)cc1` belongs -8.1%; to `CCOC(=O)C1CCN(CCC(=O)Nc2ccc(Cl)cc2)CC1`, -62.4%. To `O=C(Nc1cccc(C(=O)O)c1)/C(=C\c1ccc2c(c1)OCO2)NC(=O)c1ccccc1Cl` belongs 3.5%; to `COc1cc(CN(C)CC2CCCN(CCc3ccccc3F)C2)cc(Cl)c1OC` (stereo not drawn), -69.8%.

As to `COc1ccc(CN2CCN(Cc3cn(C)nc3-c3ccccc3)CC2CCO)c(C)c1C` (stereo not drawn), the “hERG current change (%, negative = inhibition) at 10uM” value is reported as -72.4%. To `Cc1ccc(/C=N/NC(=O)CSc2nc3ccccc3n2C)s1` belongs -17.4%; to `CC(=O)c1cc(CN2CCN(Cc3ccccc3)C(CCO)C2)cs1` (stereo not drawn), 2.03%. Next, `CCC(=O)N1N=C(c2cccs2)CC1c1ccc(OC)cc1` (stereo not drawn): 15.9%. On to `COc1cc(OC)cc(C(=O)NNC(=S)Nc2ccccc2OC)c1`, for which the “hERG current change (%, negative = inhibition) at 10uM” value came to 10.8%.

With `O=C(c1ccc(F)c(F)c1)N1CCCc2ccccc21`, the “hERG current change (%, negative = inhibition) at 10uM” value is reported as 0.0993%. To `Cl.OCCCCNCc1cc(Br)ccc1OCc1ccccc1F` belongs -24.7%; to `CC1(C)CC(=O)C(C=NCCN2CCN(C(=S)Nc3ccc(F)cc3)CC2)=C(O)C1`, -27.8%. To `CC1=C(C(=O)OCc2ccccc2)C(c2ccc(C)o2)C2=C(CCCC2=O)N1` (stereo not drawn) belongs -23.7%; to `O=C(NCc1ccc2c(c1)OCO2)c1cnc2ccccn2c1=O`, -6.29%. Next, `O=C1C=C(NCc2ccc(Cl)cc2)CC(c2ccco2)C1` (stereo not drawn): -82.2%; `CS(=O)(=O)CCC(C(=O)OCc1ccc(Br)cc1)N1C(=O)c2ccccc2C1=O` (stereo not drawn): -0.0845%; `CN1/C(=C\C=Nc2ccccc2)C(C)(C)c2ccccc21`: -72.1%. Consider `CCc1ccc(S(=O)(=O)NCc2cn3ccsc3n2)s1`, for which the “hERG current change (%, negative = inhibition) at 10uM” value was 6.83%. Next, `CSc1ccc(CN(C)CC(=O)NCCc2ccccc2)cc1`: -35.5%. Next, `COc1ccc(C)cc1Nc1n[n+](-c2ccccc2)c(-c2ccc(C(=O)O)cc2)s1.[Cl-]`: 18%; `O=C(NC1CONC1=O)OCC(Cl)(Cl)Cl` (stereo not drawn): 8.91%. Next, `COc1ccc(NC(=O)CSc2nnc(-c3ccco3)c(-c3ccco3)n2)cc1OC`: -29.4%; `Cc1ccc(CN2CC(C(=O)Nc3ccc(S(=O)(=O)Nc4cc(C)nc(C)n4)cc3)CC2=O)cc1` (stereo not drawn): 15.6%.

`CCOC(=O)c1ccccc1NC(=O)COC(=O)C1=COCCO1`: the “hERG current change (%, negative = inhibition) at 10uM” value is recorded as 4.78%. As for `CCCOc1ccc(N2C(=O)CC(NCc3ccc(S(N)(=O)=O)cc3)C2=O)cc1` (stereo not drawn), the “hERG current change (%, negative = inhibition) at 10uM” value was 4.38%. To `COc1ccc(N2CC(C(=O)Nc3ccccc3C(=O)NCc3ccco3)CC2=O)cc1` (stereo not drawn) belongs -42%; to `Cc1nc2ccccc2c2oc(C(=O)NCCCN3CCCC(C)C3)cc12` (stereo not drawn), -19%; to `NS(=O)(=O)c1cc2c(cc1Cl)NCNS2(=O)=O`, -12.3%.

On to `O=C(CSc1ncccn1)N1CCN(Cc2ccccc2)CC1`, for which the “hERG current change (%, negative = inhibition) at 10uM” value is 9.31%.

For the compound `COc1ccccc1CNC1CCCc2ccccc21.O=C(O)C(=O)O` (stereo not drawn), the “hERG current change (%, negative = inhibition) at 10uM” value is -6.19%. To `COc1ccc(Cl)cc1C(=O)OCC(=O)NCc1cccs1` belongs -28.1%; to `COc1ccc(-c2nnc(Nc3ccc(OC)c(C(=O)N4CCCCC4)c3)c3ccccc23)cc1`, -39.3%. Take `CC(C)NC(=O)C1CCN(C(=O)C(C(=O)c2ccccc2)n2cc(Cl)ccc2=O)CC1` (stereo not drawn): the “hERG current change (%, negative = inhibition) at 10uM” value turned out to be 6.17%.

`O=C1CC(c2ccccc2)CC(=O)C1CS(=O)(=O)c1ccccc1` (stereo not drawn): the “hERG current change (%, negative = inhibition) at 10uM” value is recorded as 18.1%.

As for `COc1ccccc1CNC(=O)CN(C)CC(=O)Nc1cccc(F)c1`, the “hERG current change (%, negative = inhibition) at 10uM” value is on record as 4.16%.

Turning to `NCCNc1cc(N2CCCC2)ccc1[N+](=O)[O-]`, the “hERG current change (%, negative = inhibition) at 10uM” value is listed as 4.66%.

With `O=C(O)c1ccccc1OC(C(=O)Nc1cc(Cl)cc(Cl)c1)c1ccccc1` (stereo not drawn), the “hERG current change (%, negative = inhibition) at 10uM” value is reported as 13.5%. Consider `CCn1c(=O)c(C(=O)CN2c3ccccc3CC2C)c(N)n(Cc2ccccc2)c1=O` (stereo not drawn), for which the “hERG current change (%, negative = inhibition) at 10uM” value stood at 3.42%. In the case of `CC(=NCc1cccnc1)c1c(O)n(-c2ccc(C)cc2)c(=O)[nH]c1=O`, the “hERG current change (%, negative = inhibition) at 10uM” value was -8.92%. Turning to `CCN1CCN(C(c2cccs2)C(C)NC(=O)CC(C)C)CC1` (stereo not drawn), the “hERG current change (%, negative = inhibition) at 10uM” value was determined as -6.37%. To `COc1cccc(CN2CCNC(=O)C2CC(=O)O)c1OC` (stereo not drawn) belongs 11.4%. Next, `Cc1csc(NC(=O)Cc2ccccc2[N+](=O)[O-])n1`: 8.85%.
